Measurements taken from PubChem BioAssay.
Active and inactive are the calls of the source. Unless noted, how the calls were made is not given here.

Columns and labels:
[1] = compounds binding Alexa647 anti-His antibody – biochemical, small-molecule microarray, 635 nm fluorescence, artefact control for SMM control protein annotation, primary screen (AID 1128); conditions: higher = more signal;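 further: score merges feature fluorescence with signal-to-noise for each printed compound spot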
[2] = system: Human papillomavirus type 1a E7 protein (residues 1-88); test: HPV1a E7 small-molecule binders, primary screen, biochemical, small-molecule microarray, residues 1-88, 635 nm (AID 1129); conditions: small-molecule microarray binding, fluorescence 635 nm; higher = more signal
[3] = target: Focal adhesion kinase 1 (Homo sapiens) (UniProt Q05397); test: PTK2 protein binding on printed compound slides – biochemical, small-molecule microarray, 635/667 nm fluorescence, BSA, DTT, primary screen (AID 1130); conditions: 635 nm fluorescence, higher = more signal;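 further: composite of spot emission at 667 nm and signal to noise over triplicate slides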
[4] = system: Fibrinogen (Alexa647-labelled); test: Alexa647-fibrinogen binding to printed small molecules – biochemical, small-molecule microarray, 635/667 nm fluorescence, artefact control for SMM control-protein annotation, profiling panel (AID 1131); conditions: fibrinogen-A647 binding fluorescence, higher = more signal;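 further: z-score merges 667 nm fluorescence with per-spot signal-to-noise over triplicate slides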
[5] = target: Follistatin (Homo sapiens) (UniProt P19883); test: FST protein binding to printed compounds – biochemical, small-molecule microarray, 635/667 nm fluorescence, primary screen (AID 1132); conditions: 635 nm fluorescence, higher = more signal
[6] = target: Fibroblast growth factor 2 (Homo sapiens) (UniProt P09038); test: basic fibroblast growth factor binding to printed compounds – biochemical, small-molecule microarray, 635/667 nm fluorescence, primary screen (AID 1133); conditions: FGF2, fluorescence 635/667, higher = more signal
[7] = JC-1 mitochondrial potential readout, lung cancer cells – cell-based, A549, JC-1 fluorescence, basal, 24 h, 100 nL, profiling panel (AID 1138); conditions: higher = more signal;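 further: A549 lung adenocarcinoma cells under basal conditions with no added stimulus; test concentration not given here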
[8] = system: Lefty1; test: Lefty1 protein binding to printed compounds – biochemical, small-molecule microarray, 635/667 nm fluorescence, primary screen (AID 1139); conditions: fluorescence 635/667, higher = more signal
[9] = system: wheat germ agglutinin (Triticum aestivum), Alexa647-labelled; test: Alexa647-WGA lectin binding to printed small molecules – biochemical, small-molecule microarray, 635/667 nm fluorescence, artefact control for SMM control-protein annotation, profiling panel (AID 1140); conditions: WGA-A647 binding, 635 nm fluorescence, higher = more signal;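 further: score merges 667 nm feature emission with signal to noise over triplicate slides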
[10] = target: Luciferin 4-monooxygenase (Photinus pyralis) (UniProt P08659); test: inhibition of purified Photinus pyralis luciferase – biochemical, luminescence, purified enzyme, 2006 set, primary screen (AID 1141); conditions: purified firefly luciferase, SteadyGlo luminescence, 30 min; higher = more signal, called active from +8 up or from −8 down;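 further: cell-free assay with purified firefly luciferase at 100 ng per well in PBS; test concentration not given here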
[11] = system: Wnt5a (protein binding on small-molecule microarray); test: small molecules binding Wnt5a protein – biophysical, small-molecule microarray, 635/667 nm fluorescence, primary screen (AID 1142); conditions: 635 nm fluorescence, higher = more signal;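 further: fluorescence read at 667 nm with signal to noise per printed feature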
[12] = ATP-based viability of Huh7 replicon cells – cell-based, CellTiter-Glo luminescence, basal, 48 h, cytotoxicity control for HCV replication inhibitor project, primary screen (AID 1143); conditions: higher = more signal, called active from +8 up or from −8 down;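 further: Huh7 hepatoma cells carrying a hepatitis C replication reporter with no stimulus; test concentration not given here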
[13] = Pseudomonas biofilm growth suppression – PAO1 strain, BacTiter-Glo luminescence, LB-PBS, primary screen (AID 1144); conditions: P. aeruginosa PAO1 biofilm, 12 h, higher = more signal
[14] = basal CRE-LacZ reporter activity in PC12 – cell-based, unstimulated, primary screen (AID 1145); conditions: no forskolin, luminescence, 4.5 h, higher = more signal, called active from +8 up or from −8 down
[15] = forskolin-driven CRE-LacZ activity in PC12 – cell-based, CRE-LacZ reporter, forskolin-stimulated, primary screen (AID 1146); conditions: luminescence, 4.5 h, higher = more signal, called active from +8 up or from −8 down;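 further: PC12 cells with 6xCRE LacZ reporter stimulated by forskolin 10 µM; beta-galactosidase reporter signal reflecting CREB driven transcription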
[16] = target: Streptavidin (Streptomyces avidinii) (UniProt P22629); test: compounds binding control protein streptavidin – biophysical, small-molecule microarray, 635/667 nm fluorescence, artefact control for SMM compound annotation, primary screen (AID 1147); conditions: higher = more signal;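 further: signal reflects streptavidin binding to arrayed compounds as a control protein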
[17] = probe aInhba binding on compound microarray – biochemical, small-molecule microarray, 635/667 nm fluorescence, primary screen (AID 1148); conditions: higher = more signal;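 further: score merges 667nm spot fluorescence with signal-to-noise for antibody binding to printed compounds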
[18] = target: Torsin-1A (Homo sapiens) (UniProt O14656); test: TOR1A wild-type binding on microarray – cell lysate, small-molecule microarray, lysate, 635/667 nm, primary screen (AID 1149); conditions: COS7 hTOR1A-WT lysate, 635 nm fluorescence, higher = more signal
[19] = target: Torsin-1A (Homo sapiens) (UniProt O14656); test: torsin A mutant lysate binding on microarrays – cell lysate, small-molecule microarray, COS7 lysate, 635/667 nm fluorescence, primary screen (AID 1150); conditions: COS7 hTOR1A mutant lysate, 635 nm fluorescence, higher = more signal;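 further: score pools 667 nm emission and signal to noise measuring lysate protein binding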
[20] = system: Sonic hedgehog protein (Shh); test: Sonic hedgehog microarray binding compounds – biochemical, small-molecule microarray, 635/667 nm fluorescence, primary screen (AID 1151); conditions: 635 nm fluorescence, higher = more signal;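 further: Shh protein binding to compounds spotted on small-molecule microarray slides; score combines spot fluorescence intensity with signal-to-noise across triplicate slides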

Focal adhesion kinase 1 (Homo sapiens), sequence (Q05397 whole entry, looked up): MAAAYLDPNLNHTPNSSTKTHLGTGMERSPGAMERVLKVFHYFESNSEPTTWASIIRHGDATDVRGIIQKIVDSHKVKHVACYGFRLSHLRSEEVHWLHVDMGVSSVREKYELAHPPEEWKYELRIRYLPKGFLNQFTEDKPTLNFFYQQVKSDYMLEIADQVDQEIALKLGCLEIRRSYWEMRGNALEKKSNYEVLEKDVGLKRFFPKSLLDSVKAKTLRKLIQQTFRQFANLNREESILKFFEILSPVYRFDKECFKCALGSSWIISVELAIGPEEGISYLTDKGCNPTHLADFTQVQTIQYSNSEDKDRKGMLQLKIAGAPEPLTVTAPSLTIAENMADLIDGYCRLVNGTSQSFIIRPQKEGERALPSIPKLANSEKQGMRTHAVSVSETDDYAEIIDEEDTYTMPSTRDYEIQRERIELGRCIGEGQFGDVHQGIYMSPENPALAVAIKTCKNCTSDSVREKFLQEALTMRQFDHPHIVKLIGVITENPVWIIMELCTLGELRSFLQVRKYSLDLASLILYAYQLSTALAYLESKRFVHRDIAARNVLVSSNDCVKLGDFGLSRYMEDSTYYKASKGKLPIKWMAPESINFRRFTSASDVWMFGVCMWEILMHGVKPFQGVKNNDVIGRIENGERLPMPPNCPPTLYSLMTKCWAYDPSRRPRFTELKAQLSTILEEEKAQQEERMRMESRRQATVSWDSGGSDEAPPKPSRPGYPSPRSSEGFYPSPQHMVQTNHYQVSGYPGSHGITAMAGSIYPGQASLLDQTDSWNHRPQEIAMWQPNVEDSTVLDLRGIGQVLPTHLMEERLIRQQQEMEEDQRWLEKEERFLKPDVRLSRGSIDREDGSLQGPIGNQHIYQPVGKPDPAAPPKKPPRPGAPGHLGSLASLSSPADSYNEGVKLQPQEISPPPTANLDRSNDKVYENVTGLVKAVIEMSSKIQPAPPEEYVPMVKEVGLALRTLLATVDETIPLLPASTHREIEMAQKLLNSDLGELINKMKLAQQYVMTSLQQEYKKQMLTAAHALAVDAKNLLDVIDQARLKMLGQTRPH
Fibroblast growth factor 2 (Homo sapiens), sequence (P09038 whole entry, looked up): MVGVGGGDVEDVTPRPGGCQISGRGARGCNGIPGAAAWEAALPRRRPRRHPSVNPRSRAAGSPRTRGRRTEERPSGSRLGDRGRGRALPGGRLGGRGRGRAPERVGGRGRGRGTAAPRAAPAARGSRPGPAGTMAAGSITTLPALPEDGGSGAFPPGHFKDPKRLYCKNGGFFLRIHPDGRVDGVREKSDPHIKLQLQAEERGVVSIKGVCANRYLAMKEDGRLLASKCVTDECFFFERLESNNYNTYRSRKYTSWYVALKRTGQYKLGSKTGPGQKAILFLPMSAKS
Streptavidin (Streptomyces avidinii), sequence (P22629 whole entry, looked up): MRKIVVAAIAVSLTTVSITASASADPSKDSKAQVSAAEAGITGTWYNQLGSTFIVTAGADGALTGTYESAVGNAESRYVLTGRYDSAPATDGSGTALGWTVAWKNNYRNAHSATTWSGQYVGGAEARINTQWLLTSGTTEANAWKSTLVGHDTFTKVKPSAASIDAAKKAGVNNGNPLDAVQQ
Luciferin 4-monooxygenase (Photinus pyralis), sequence (P08659 whole entry, looked up): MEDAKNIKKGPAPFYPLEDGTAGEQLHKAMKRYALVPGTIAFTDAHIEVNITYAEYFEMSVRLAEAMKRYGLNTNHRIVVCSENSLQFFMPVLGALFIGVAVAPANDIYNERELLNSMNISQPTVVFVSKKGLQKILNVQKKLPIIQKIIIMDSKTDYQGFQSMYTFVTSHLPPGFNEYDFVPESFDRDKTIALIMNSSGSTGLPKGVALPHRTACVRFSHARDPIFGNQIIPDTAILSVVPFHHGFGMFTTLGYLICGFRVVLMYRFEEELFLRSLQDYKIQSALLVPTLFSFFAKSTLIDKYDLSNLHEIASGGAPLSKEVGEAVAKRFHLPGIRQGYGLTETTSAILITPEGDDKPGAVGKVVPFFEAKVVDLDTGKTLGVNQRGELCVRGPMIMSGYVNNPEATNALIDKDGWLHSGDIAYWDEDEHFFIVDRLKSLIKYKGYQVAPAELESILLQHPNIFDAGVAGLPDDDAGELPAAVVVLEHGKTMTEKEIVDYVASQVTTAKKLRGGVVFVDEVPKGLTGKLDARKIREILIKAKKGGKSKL
Follistatin (Homo sapiens), sequence (P19883 whole entry, looked up): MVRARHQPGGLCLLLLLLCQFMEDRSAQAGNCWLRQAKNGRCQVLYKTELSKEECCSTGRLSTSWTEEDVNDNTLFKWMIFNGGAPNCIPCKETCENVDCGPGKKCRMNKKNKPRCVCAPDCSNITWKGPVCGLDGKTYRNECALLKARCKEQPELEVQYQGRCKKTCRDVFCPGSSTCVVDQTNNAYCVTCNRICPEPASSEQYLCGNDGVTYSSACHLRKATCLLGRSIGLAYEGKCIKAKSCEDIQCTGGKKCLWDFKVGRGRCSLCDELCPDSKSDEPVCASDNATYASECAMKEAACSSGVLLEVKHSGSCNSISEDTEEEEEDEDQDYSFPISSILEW
Torsin-1A (Homo sapiens), sequence (O14656 whole entry, looked up): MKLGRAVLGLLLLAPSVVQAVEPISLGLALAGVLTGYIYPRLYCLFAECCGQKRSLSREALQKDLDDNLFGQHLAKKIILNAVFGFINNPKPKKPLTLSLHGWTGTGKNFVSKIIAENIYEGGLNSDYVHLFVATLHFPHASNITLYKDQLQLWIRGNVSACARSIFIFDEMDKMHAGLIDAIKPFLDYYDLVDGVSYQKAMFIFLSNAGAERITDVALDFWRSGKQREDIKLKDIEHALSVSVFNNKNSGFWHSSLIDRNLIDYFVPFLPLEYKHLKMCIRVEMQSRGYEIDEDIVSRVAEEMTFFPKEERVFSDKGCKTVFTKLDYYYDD

| Structure (SMILES) | composite z-score [1] | composite z-score [2] | composite z-score [3] | composite z-score [4] | composite z-score [5] | composite z-score [6] | z-score [7] | composite z-score [8] | composite z-score [9] | z-score [10] | composite z-score [11] | z-score [12] | z-score [13] | z-score [14] | z-score [15] | composite z-score [16] | composite z-score [17] | composite z-score [18] | composite z-score [19] | composite z-score [20] |
| --- | --- | --- | --- | --- | --- | --- | --- | --- | --- | --- | --- | --- | --- | --- | --- | --- | --- | --- | --- | --- |
| O=C1C[C@@](C(=O)NCc2ccccc2)(c2ccc([N+](=O)[O-])cc2)[C@@H](c2ccc(CO)cc2I)N1C1CCCCC1 | 1.12 | 1.2 | 0.532 | 0.805 | 1.43 | 1.25 | -0.0219 | 0.721 | 0.411 | -1.2 (inactive) | 0.286 | -4.73 (inactive) | 0.781 (inactive) | 0.234 (inactive) | 0.583 (inactive) | 0.0068 | 0.572 | 0.89 | 0.217 | 1.13 |
| COCCCNC(=O)[C@]1(Cc2ccccc2)N=C(c2ccc(OCCCO)cc2)O[C@@H]1c1ccccc1N=[N+]=[N-] | 0.36 | 1.22 | -0.0142 | 0.977 | 1.25 | 0.401 | -0.141 | 0.276 | 0.544 | -4.67 (inactive) | 1.1 | -5.91 (inactive) | -1.57 (inactive) | 0.101 (inactive) | -0.844 (inactive) | 0.607 | -0.0136 | 1.04 | 1.04 | -0.46 |
| O=C(O)[C@]1(CCS(=O)(=O)c2ccccc2)N=C(c2ccc(OCCCO)cc2)O[C@@H]1c1ccccc1 | 0.367 | 0.228 | 0.221 | 0.447 | -0.029 | -0.0377 | 0.0511 | -0.655 | 1.36 | -1.87 (inactive) | 0.235 | 0.495 (inactive) | 0.869 (inactive) | 0.19 (inactive) | -0.534 (inactive) | -0.0087 | 0.297 | -0.0493 | -0.301 | -0.439 |
| CN(C)C(=O)[C@@]1(CCC(=O)OC(C)(C)C)COC(c2ccc(OCCCO)cc2)=N1 | 0.282 | 1.11 | 1.63 | -0.254 | 0.625 | -0.357 | -0.191 | -0.235 | 0.334 | 0.995 (inactive) | 0.0507 | -0.196 (inactive) | -0.478 (inactive) | -0.277 (inactive) | 0.855 (inactive) | -0.354 | 0.174 | 0.445 | 1.45 | -0.942 |
| CCN(CC)c1ccc(N2CC=CC34O[C@@H]5/C=C\CCCOC(=O)C5[C@H]3C(=O)N(CCCCCCO)[C@@H]4C2=O)cc1 (stereo not given in full) | 1.27 | -0.299 | -0.177 | -0.801 | -1.21 | -0.616 | 1.1 | -0.324 | -0.22 | -1.9 (inactive) | -0.517 | -0.0416 (inactive) | 0.194 (inactive) | 0.475 (inactive) | 0.458 (inactive) | -0.41 | -0.0762 | -1.7 | -1.59 | 0.216 |
| CN(C)C(=O)[C@@]1(CCS(=O)(=O)c2ccccc2)N=C(c2ccc(OCCCO)cc2)O[C@H]1c1ccccc1CN=[N+]=[N-] | 1.78 | 1.25 | 0.642 | 1.06 | 0.871 | 0.513 | -0.0571 | 0.49 | 0.915 | 0.628 (inactive) | 0.909 | -3.95 (inactive) | -0.873 (inactive) | -0.151 (inactive) | -0.607 (inactive) | 1.13 | 0.148 | 1.07 | 0.351 | 0.159 |
| CC(C)(C)OC(=O)CC[C@]1(C(=O)O)COC(c2ccc(OCCCO)cc2)=N1 | 0.541 | -0.173 | -0.108 | 0.68 | -0.747 | -1.23 | 0.352 | -0.552 | 0.62 | -0.306 (inactive) | -0.0943 | 0.61 (inactive) | 0.178 (inactive) | 0.694 (inactive) | 0.506 (inactive) | 0.142 | -0.0589 | 0.676 | 1.08 | -2.07 |
| COc1cccc(C[C@H]2C[C@@H](CO[Si](C(C)C)(C(C)C)C(C)C)N3C(=O)[C@]4(C(C)=O)O[C@]23[C@H]2C(=O)N(C)C(=O)[C@H]24)c1 | 0.786 | 1.04 | 0.353 | 0.674 | 0.9 | 0.865 | 1.51 | 1.19 | 0.425 | 0.216 (inactive) | 0.205 | -4.4 (inactive) | 0.0793 (inactive) | 1.62 (inactive) | 0.325 (inactive) | 0.636 | -0.008 | 0.0282 | 0.611 | 1.09 |
| COC(=O)[C@@]1(Cc2ccccc2)[C@H]2c3cc(C(=O)N4CCCC4)n(CCO)c3C[C@H]2CN1C(=O)c1ccccc1 | 0.931 | 0.992 | 0.747 | 0.488 | 0.961 | 0.0586 | 0.841 | -0.493 | 1.12 | 0.891 (inactive) | 1.42 | -1.08 (inactive) | 0.0984 (inactive) | -0.189 (inactive) | 0.0581 (inactive) | 1.97 | 1.4 | 3.21 | 3.41 | -1.01 |
